# ChEMBL document CHEMBL1961873, “Compounds: GSK PKIS; Assays: Nanosyn kinase panel” (2012)
# Experiments:
# [1] = biological target: Ribosomal protein S6 kinase alpha-6 (Homo sapiens) (UniProt Q9UK32); conditions: at 1 µM;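 note: each value is a mean inhibition of RSK4 from a GSK PKIS panel screen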
# [2] = biological target: T1, Serine/threonine-protein kinase Sgk1 (Homo sapiens) (UniProt O00141); conditions: at 0.1 µM
# T1 sequence (whole entry): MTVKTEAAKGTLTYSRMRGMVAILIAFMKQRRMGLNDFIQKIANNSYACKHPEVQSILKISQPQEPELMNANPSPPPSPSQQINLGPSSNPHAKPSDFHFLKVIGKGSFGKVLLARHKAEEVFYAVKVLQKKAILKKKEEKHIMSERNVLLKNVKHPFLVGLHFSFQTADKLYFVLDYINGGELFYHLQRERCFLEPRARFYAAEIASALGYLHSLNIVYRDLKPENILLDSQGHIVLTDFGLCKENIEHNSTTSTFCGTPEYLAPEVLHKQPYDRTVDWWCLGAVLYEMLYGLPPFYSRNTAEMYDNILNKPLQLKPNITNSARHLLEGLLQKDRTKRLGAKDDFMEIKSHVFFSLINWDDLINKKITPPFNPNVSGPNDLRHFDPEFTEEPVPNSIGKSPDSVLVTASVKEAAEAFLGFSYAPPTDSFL
# [3] = biological target: T1, Serine/threonine-protein kinase Sgk1 (Homo sapiens); conditions: at 1 µM
# [4] = biological target: T2, Serine/threonine-protein kinase Sgk2 (Homo sapiens) (UniProt Q9HBY8); conditions: at 0.1 µM
# T2 sequence (whole entry): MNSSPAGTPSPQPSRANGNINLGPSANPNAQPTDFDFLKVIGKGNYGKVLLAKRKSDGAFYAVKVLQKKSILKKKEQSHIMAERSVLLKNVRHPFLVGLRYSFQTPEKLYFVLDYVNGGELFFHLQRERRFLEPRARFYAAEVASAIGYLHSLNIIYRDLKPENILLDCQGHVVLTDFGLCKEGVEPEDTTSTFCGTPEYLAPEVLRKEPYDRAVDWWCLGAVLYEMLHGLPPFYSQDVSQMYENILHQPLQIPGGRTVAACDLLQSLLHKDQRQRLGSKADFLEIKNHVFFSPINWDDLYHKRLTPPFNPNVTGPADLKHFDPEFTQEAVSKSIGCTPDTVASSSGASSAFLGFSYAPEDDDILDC
# [5] = biological target: T2, Serine/threonine-protein kinase Sgk2 (Homo sapiens); conditions: at 1 µM
# [6] = biological target: T3, Serine/threonine-protein kinase Sgk3 (Homo sapiens) (UniProt Q96BR1); conditions: at 0.1 µM
# T3 sequence (whole entry): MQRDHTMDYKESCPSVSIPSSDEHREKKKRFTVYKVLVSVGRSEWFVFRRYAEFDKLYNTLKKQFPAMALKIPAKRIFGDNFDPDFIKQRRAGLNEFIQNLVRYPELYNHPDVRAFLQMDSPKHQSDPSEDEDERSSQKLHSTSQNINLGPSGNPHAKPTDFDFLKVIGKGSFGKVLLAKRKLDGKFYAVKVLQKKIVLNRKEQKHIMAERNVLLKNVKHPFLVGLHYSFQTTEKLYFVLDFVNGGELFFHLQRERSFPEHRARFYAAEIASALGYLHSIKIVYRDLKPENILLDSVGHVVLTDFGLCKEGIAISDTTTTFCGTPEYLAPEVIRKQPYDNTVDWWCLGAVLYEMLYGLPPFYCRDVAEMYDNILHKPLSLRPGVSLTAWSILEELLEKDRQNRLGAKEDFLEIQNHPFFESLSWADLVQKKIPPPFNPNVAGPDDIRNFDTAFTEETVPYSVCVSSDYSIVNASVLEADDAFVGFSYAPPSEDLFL
# [7] = biological target: T3, Serine/threonine-protein kinase Sgk3 (Homo sapiens); conditions: at 1 µM
# [8] = biological target: 5'-AMP-activated protein kinase catalytic subunit alpha-1 (Homo sapiens) (UniProt Q13131); conditions: at 0.1 µM
# Chain of 5'-AMP-activated protein kinase catalytic subunit alpha-1 (Homo sapiens) (Q13131 whole entry, looked up): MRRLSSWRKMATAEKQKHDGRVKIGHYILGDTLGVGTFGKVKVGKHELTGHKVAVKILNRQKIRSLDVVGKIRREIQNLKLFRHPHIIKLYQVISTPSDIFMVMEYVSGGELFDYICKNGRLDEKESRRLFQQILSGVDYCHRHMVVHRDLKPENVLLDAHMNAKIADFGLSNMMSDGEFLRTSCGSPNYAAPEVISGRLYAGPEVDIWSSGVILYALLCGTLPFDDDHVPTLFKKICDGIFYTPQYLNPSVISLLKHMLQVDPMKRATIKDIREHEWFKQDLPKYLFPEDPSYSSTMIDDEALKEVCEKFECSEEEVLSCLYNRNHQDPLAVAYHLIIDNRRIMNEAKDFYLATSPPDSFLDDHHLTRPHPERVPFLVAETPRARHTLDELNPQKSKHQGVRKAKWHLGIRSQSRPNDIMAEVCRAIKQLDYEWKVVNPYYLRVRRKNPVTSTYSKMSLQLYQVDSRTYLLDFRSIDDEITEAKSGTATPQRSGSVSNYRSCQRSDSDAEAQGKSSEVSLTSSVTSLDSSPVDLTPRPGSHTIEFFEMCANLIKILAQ
# [9] = biological target: 5'-AMP-activated protein kinase catalytic subunit alpha-1 (Homo sapiens) (UniProt Q13131); conditions: at 1 µM
# [10] = biological target: 5'-AMP-activated protein kinase catalytic subunit alpha-2 (Homo sapiens) (UniProt P54646); conditions: at 0.1 µM
# Chain of 5'-AMP-activated protein kinase catalytic subunit alpha-2 (Homo sapiens) (P54646 whole entry, looked up): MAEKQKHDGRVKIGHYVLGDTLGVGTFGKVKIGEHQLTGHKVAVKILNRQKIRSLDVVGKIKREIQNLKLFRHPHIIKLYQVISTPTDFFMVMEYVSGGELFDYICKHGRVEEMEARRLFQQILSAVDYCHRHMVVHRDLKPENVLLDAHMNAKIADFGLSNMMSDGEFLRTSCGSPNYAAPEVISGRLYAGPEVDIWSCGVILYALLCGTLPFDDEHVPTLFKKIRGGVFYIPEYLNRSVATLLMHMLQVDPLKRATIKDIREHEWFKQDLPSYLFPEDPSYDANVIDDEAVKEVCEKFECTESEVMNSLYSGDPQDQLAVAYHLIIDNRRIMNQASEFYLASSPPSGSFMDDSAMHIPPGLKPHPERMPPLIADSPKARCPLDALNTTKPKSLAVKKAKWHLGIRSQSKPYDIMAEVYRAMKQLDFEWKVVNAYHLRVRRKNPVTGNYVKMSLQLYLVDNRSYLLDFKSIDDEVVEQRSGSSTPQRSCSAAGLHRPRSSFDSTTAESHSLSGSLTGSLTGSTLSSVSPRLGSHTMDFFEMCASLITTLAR
# [11] = biological target: 5'-AMP-activated protein kinase catalytic subunit alpha-2 (Homo sapiens) (UniProt P54646); conditions: at 1 µM
# [12] = biological target: T4, NUAK family SNF1-like kinase 1 (Homo sapiens) (UniProt O60285); conditions: at 0.1 µM
# T4 sequence (whole entry): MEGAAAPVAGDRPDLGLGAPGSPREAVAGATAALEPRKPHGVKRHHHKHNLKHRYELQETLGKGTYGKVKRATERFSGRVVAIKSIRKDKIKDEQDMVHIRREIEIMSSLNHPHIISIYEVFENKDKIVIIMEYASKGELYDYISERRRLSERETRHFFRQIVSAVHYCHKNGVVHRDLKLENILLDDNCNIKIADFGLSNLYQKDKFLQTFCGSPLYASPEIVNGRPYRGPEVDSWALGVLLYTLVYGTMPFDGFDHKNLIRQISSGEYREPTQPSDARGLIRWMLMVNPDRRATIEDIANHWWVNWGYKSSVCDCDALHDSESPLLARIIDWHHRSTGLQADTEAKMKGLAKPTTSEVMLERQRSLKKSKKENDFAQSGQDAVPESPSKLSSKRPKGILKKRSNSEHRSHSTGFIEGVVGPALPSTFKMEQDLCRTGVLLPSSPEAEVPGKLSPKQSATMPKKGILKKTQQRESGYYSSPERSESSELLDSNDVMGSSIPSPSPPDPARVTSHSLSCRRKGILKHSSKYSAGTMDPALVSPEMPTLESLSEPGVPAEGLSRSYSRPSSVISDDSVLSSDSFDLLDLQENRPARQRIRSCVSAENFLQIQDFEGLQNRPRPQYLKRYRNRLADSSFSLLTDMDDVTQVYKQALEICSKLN
# [13] = biological target: T4, NUAK family SNF1-like kinase 1 (Homo sapiens); conditions: at 1 µM
# [14] = biological target: T5, Serine/threonine-protein kinase BRSK1 (Homo sapiens) (UniProt Q8TDC3); conditions: at 0.1 µM
# T5 sequence (whole entry): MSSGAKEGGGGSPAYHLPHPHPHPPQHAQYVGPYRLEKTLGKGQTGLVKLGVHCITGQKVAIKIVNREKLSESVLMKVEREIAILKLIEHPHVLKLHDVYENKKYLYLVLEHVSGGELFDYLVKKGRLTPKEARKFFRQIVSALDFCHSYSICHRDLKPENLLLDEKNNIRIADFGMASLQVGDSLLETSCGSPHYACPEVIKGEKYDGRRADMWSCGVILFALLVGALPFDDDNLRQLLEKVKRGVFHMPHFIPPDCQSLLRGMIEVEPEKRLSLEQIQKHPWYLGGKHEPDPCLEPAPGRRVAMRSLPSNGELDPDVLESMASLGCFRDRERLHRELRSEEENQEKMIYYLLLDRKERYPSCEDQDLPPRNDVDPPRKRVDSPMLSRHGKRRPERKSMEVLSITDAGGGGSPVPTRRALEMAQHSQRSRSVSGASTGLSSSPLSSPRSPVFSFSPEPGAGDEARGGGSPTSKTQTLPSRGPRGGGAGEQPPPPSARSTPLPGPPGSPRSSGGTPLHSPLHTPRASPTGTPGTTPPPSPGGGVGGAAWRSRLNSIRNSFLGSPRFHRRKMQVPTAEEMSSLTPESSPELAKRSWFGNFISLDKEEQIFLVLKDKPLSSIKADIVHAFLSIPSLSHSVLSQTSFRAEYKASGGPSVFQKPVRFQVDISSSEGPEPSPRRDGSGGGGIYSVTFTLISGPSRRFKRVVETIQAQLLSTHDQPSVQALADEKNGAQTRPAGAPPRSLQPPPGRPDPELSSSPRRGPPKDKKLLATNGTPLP
# [15] = biological target: T5, Serine/threonine-protein kinase BRSK1 (Homo sapiens); conditions: at 1 µM
# [16] = biological target: T6, Serine/threonine-protein kinase BRSK2 (Homo sapiens) (UniProt Q8IWQ3); conditions: at 0.1 µM
# T6 sequence (whole entry): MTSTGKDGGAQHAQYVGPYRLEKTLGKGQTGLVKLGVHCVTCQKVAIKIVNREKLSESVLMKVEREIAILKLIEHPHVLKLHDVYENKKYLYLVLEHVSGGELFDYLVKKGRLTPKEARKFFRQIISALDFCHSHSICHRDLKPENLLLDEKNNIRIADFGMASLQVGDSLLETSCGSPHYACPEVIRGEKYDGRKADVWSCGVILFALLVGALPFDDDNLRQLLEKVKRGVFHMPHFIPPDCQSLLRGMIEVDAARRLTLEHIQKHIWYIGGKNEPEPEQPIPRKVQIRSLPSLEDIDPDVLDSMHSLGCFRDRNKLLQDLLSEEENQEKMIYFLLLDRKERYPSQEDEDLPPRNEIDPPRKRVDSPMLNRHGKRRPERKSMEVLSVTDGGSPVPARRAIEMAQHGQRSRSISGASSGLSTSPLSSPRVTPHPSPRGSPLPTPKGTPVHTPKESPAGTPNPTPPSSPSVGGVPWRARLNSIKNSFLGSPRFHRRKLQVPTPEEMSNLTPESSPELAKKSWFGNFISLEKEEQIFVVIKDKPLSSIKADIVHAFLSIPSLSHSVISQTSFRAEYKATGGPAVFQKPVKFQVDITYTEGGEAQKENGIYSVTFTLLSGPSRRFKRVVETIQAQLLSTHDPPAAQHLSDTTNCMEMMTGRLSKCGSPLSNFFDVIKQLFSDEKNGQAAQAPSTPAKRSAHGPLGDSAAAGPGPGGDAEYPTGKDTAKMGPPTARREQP
# [17] = biological target: T6, Serine/threonine-protein kinase BRSK2 (Homo sapiens); conditions: at 1 µM
# [18] = biological target: Calcium/calmodulin-dependent protein kinase type 1D (Homo sapiens) (UniProt Q8IU85); conditions: at 0.1 µM
# Chain of Calcium/calmodulin-dependent protein kinase type 1D (Homo sapiens) (Q8IU85 whole entry, looked up): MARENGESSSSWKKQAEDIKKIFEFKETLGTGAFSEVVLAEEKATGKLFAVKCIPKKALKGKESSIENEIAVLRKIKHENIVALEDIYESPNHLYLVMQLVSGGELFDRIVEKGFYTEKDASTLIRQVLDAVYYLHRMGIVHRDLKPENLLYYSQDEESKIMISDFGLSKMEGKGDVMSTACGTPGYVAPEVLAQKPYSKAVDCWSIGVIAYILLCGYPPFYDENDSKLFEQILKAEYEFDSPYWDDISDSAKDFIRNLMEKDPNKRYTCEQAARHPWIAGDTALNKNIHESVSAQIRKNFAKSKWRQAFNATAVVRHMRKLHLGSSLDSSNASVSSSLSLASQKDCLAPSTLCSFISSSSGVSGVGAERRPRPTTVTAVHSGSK
# [19] = biological target: Calcium/calmodulin-dependent protein kinase type 1D (Homo sapiens) (UniProt Q8IU85); conditions: at 1 µM
# [20] = biological target: Calcium/calmodulin-dependent protein kinase type II subunit alpha (Homo sapiens) (UniProt Q9UQM7); conditions: at 0.1 µM;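 note: reported values are averages (mean inhibition of CAMK2A)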
# Chain of Calcium/calmodulin-dependent protein kinase type II subunit alpha (Homo sapiens) (Q9UQM7 whole entry): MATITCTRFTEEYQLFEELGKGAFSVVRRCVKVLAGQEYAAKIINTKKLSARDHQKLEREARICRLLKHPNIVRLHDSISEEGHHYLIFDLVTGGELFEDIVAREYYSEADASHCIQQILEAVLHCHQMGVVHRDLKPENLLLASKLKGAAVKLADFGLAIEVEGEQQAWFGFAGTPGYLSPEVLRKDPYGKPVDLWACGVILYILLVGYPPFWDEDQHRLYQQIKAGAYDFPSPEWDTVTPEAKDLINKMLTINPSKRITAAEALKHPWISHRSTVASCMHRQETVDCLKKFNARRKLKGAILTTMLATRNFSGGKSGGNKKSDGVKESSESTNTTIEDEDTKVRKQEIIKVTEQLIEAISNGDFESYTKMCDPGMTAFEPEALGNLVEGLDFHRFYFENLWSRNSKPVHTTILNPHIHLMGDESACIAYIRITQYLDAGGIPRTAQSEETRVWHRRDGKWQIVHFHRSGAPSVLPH
# Chain of Ribosomal protein S6 kinase alpha-6 (Homo sapiens) (Q9UK32 whole entry): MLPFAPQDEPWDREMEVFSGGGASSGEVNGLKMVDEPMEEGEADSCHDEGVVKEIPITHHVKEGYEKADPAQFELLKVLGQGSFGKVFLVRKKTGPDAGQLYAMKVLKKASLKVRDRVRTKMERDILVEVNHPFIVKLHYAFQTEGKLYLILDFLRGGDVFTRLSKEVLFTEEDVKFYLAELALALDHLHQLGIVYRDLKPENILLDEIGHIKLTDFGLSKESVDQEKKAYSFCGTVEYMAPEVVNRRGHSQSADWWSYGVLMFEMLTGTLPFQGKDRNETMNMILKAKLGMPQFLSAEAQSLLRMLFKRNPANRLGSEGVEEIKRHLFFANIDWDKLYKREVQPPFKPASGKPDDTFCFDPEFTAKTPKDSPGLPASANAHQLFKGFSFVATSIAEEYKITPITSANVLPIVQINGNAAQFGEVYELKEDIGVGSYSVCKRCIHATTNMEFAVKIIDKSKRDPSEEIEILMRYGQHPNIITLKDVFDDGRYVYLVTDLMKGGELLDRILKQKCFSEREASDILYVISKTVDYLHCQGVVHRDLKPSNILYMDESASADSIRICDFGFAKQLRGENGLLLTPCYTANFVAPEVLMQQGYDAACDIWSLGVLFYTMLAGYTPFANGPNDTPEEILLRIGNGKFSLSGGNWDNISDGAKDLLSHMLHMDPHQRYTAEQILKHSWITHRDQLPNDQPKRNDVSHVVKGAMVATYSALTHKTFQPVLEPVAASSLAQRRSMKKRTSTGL
SMILES,inhibition [1],inhibition [2],inhibition [3],inhibition [4],inhibition [5],inhibition [6],inhibition [7],inhibition [8],inhibition [9],inhibition [10],inhibition [11],inhibition [12],inhibition [13],inhibition [14],inhibition [15],inhibition [16],inhibition [17],inhibition [18],inhibition [19],inhibition [20]
Nc1nc(-c2ccc(F)cc2)c(-c2ccc3ncccc3n2)s1,3.36%,2.87%,4.24%,4.24%,4.34%,4.05%,3.66%,3.33%,5.29%,1.85%,3.37%,3.85%,7.09%,1.97%,3.32%,2.41%,5.28%,0.67%,0.5%,4.42%
CCN(CC)S(=O)(=O)c1ccc(OC)c(Nc2ncc(-c3ccccc3)o2)c1,2.89%,-0.03%,3.29%,0.96%,1.93%,4.69%,0.56%,1.56%,3.48%,-5.76%,0.95%,5.96%,3.38%,-0.07%,0.94%,3.36%,6.08%,0.13%,-0.06%,3.02%
CN1CCC(n2cnc(-c3ccc(F)cc3)c2-c2ccnc(Nc3ccccc3)n2)CC1,2.69%,2.19%,5.36%,3.28%,5.4%,2.89%,3.19%,2.05%,3.64%,-0.33%,2.34%,-2.56%,4.19%,0.59%,0.41%,0.56%,1.93%,0.81%,1.85%,3.46%
